In all, about 68,000 sequences were measured (“fluorescence intensity (a.u.)”: median about 9,100, highest 2% from about 16,000 on). The entries come from a sample that favours the highest values as a whole.

In the experiment the target is OsWRKY34 (Oryza sativa, UniProt Q0JBA9 1-250). Put plainly: protein-binding microarray (RPBM); PBS, 2% BSA, 51.3 ng/ul salmon testes DNA, 50 uM zinc acetate, 200 nM TF, 25 C, 1 h; high values mean tight binding. The settings on record: protein: recombinant; tags: N-terminal polyhistidine and DsRed monomer fusion (pET32a); label: CyDye5-dUTP incorporated in the synthesized complementary strand; 3' TTTTT single-stranded linker to array surface; dsDNA, one strand shown. In a few lines: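 Using Ni–NTA, transcription factors fused N-terminally to polyhistidine and DsRed were purified after expression in E. coli BL21-CodonPlus. These were incubated at 200 nM with a blocked, double-stranded custom Agilent array for 1 h at 25 °C in a buffer containing 50 µM zinc acetate, and the array was washed. The binding signal is per-feature fluorescence intensity (arbitrary units) on an Axon 4000B scanner.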
OsWRKY34, sequence (Q0JBA9 entry or part of it): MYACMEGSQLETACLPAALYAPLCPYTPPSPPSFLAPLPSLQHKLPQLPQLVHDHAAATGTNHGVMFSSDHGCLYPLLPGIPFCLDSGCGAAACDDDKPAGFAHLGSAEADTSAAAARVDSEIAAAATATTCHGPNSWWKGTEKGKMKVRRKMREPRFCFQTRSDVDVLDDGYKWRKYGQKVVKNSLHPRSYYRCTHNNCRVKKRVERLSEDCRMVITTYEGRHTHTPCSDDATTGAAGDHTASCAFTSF
With “GTCGTTGATTTTTTTAAAAATGTTTAACCGTTCGTTTTATCGGAGTCACCTAGTGCAG”, the binding signal is 8170 fluorescence intensity (a.u.).

Turning to “CCGCCGCCGCTCGCCGCCGCATTGCGTTACTCGAGCTCGCCGGAGTCACCTAGTGCAG”, the binding signal was 8710 fluorescence intensity (a.u.).

As to “CGCTGTATTTTGTTGGGATCACCTGTACATTTCTTCACAACGGAGTCACCTAGTGCAG”, the binding signal is 10900 fluorescence intensity (a.u.).

As for “TAGTTGTCAGGTCGCTCCGCTTCATTCTGCTGTGCATTTTCGGAGTCACCTAGTGCAG”, the binding signal was 10100 fluorescence intensity (a.u.).

For “CCAATCTAGCATTTAAATAGCCCATATTTGTCTAATTTCTCGGAGTCACCTAGTGCAG”, the binding signal was 8400 fluorescence intensity (a.u.).

Turning to “CAGCCATCGCCTCCCCGACTCCCGTCGTTGTCCACCCCGTCGGAGTCACCTAGTGCAG”, the binding signal is 8260 fluorescence intensity (a.u.).

Consider “GCCTCCGCCGCCGCCGCCGCCCGCCGGCCATCTCCGTCGACGGAGTCACCTAGTGCAG”, for which the binding signal is 13900 fluorescence intensity (a.u.).

Turning to “ATTAGTTTTTTTTTCTATATTTAATACTCCATGCATATGTCGGAGTCACCTAGTGCAG”, the binding signal is 9200 fluorescence intensity (a.u.).

“AGGGAGGCGTAGGTTGTGGTCGTTGTTGCGGTTTGGAGTTCGGAGTCACCTAGTGCAG”: the binding signal is 8250 fluorescence intensity (a.u.).

On to “ATGGCATTGAGCATTACAGTTGAATTTGTGTAGTTTTTAGCGGAGTCACCTAGTGCAG”, for which the binding signal is 8390 fluorescence intensity (a.u.).

Take “CGCTCCACATAGGCTAGGCCCATGTCCCTTAGAGGATCCTCGGAGTCACCTAGTGCAG”: the binding signal was 8380 fluorescence intensity (a.u.).

With “GGGTGGGGAAGAAGAGGGGAAGCGGGGAGGAGGAGAGGGACGGAGTCACCTAGTGCAG”, the binding signal was 9680 fluorescence intensity (a.u.).

Turning to “GTGTGGTCGTCGTGTCGGCGGCGGCGGCGGCGGCGGGAGGCGGAGTCACCTAGTGCAG”, the binding signal is 14300 fluorescence intensity (a.u.).

For the sequence “CCTAAATGTTTGACTCCGTTGACTTTTTTAAACATGTCTGCGGAGTCACCTAGTGCAG”, the binding signal is 26100 fluorescence intensity (a.u.).

For “ATTTAATTTCACCTACTACTACTACTATTCTTCTTATTAACGGAGTCACCTAGTGCAG”, the binding signal was 9430 fluorescence intensity (a.u.).

“TTCGTTTCAAAATATTTGACACCGTTGACTTTTTAGCACACGGAGTCACCTAGTGCAG”: the binding signal is 25700 fluorescence intensity (a.u.).

As for “GTTCTTTTGGGCAATCTCGTCTGTATTCCTTTGTCGTCTACGGAGTCACCTAGTGCAG”, the binding signal is 10800 fluorescence intensity (a.u.).

“GTTTGTCCCTTTTGACATATGAACTCTTCTCCATGATTTCCGGAGTCACCTAGTGCAG”: the binding signal was 8060 fluorescence intensity (a.u.).

“ATGCTGAATTGGGTTGGGCTGGGGAGGAATTATAGACTATCGGAGTCACCTAGTGCAG”: the binding signal is 17500 fluorescence intensity (a.u.).

Consider “CGAGCTGCTGATGGCCCCTATGCCACATCTACTATGCATGCGGAGTCACCTAGTGCAG”, for which the binding signal is 17100 fluorescence intensity (a.u.).

In the case of “GCAGCGCTCGTCTCTCTCTGTCTCTCCACTCTCTTCTCTCCGGAGTCACCTAGTGCAG”, the binding signal was 10100 fluorescence intensity (a.u.).

As for “ATCCAGTGAGCTCGAGGCTTCCCATCTATCCGCCGTTGGTCGGAGTCACCTAGTGCAG”, the binding signal is 8260 fluorescence intensity (a.u.).

“CCGTGTTGTCGTTCCTCCAAATTTGTACCGTTTTCCCTCTCGGAGTCACCTAGTGCAG”: the binding signal was 8770 fluorescence intensity (a.u.).

Consider “GCCTATCCACAACATCGTCGCAGGCCTTCTTTTTCCCTCGCGGAGTCACCTAGTGCAG”, for which the binding signal is 8320 fluorescence intensity (a.u.).

Turning to “ACCCACTGATCACGAAATCCACACACTGGCCACATCCAAACGGAGTCACCTAGTGCAG”, the binding signal was 8340 fluorescence intensity (a.u.).

In the case of “TCCGTCGTCTTCCTTTACTGGTTCTATGTCTTCTCAGTAACGGAGTCACCTAGTGCAG”, the binding signal is 10800 fluorescence intensity (a.u.).

Regarding “AGGCAACACATACAATGTATCACCTCTAACACACAAATACCGGAGTCACCTAGTGCAG”, the binding signal is 8410 fluorescence intensity (a.u.).

For “TTCCTGTGTTTTGCAATCCGCTGTTTTACACTTACATTCCCGGAGTCACCTAGTGCAG”, the binding signal is 17300 fluorescence intensity (a.u.).

Regarding “TGTTGGTGAATGGTAATTTTTTGGGTTGATATGTTGCTGACGGAGTCACCTAGTGCAG”, the binding signal was 9580 fluorescence intensity (a.u.).

“CTTCTCCTGCTTGTTTCCTTGTCTTGTGGTGCATCACATCCGGAGTCACCTAGTGCAG”: the binding signal was 8810 fluorescence intensity (a.u.).

Regarding “CCATCATCTCTCGATCCATCTCCAGCAAGTTACCTATAAACGGAGTCACCTAGTGCAG”, the binding signal was 9580 fluorescence intensity (a.u.).

As to “CCTCGTTTTTTTTTTTGGGTTCATCTCGTGTGTTCCGTGACGGAGTCACCTAGTGCAG”, the binding signal was 18400 fluorescence intensity (a.u.).

As for “AAATTTTTATATGCTGTGTATTTTCTATTTTTTTTATTTTCGGAGTCACCTAGTGCAG”, the binding signal is 11100 fluorescence intensity (a.u.).

With “GTATGGTTGGTTGGTTGGTTTGTTGGGTTTCTCCCCGGCCCGGAGTCACCTAGTGCAG”, the binding signal was 33300 fluorescence intensity (a.u.).

Consider “CGTTTCAAAATGTTTGACACCGTTGACTTTTTAGTACATGCGGAGTCACCTAGTGCAG”, for which the binding signal is 35900 fluorescence intensity (a.u.).

Turning to “GACGCTGTTGACTTTTTCTCACATGTTTGACCATTCGTCTCGGAGTCACCTAGTGCAG”, the binding signal is 28900 fluorescence intensity (a.u.).

For the sequence “ACACACACTTTACAGGTTTACAGCCCAACTTATCCGTGCACGGAGTCACCTAGTGCAG”, the binding signal is 9890 fluorescence intensity (a.u.).

As for “CCGTATTTGAATATATGACGCCGTTGACTTTTTAACTAATCGGAGTCACCTAGTGCAG”, the binding signal is 17900 fluorescence intensity (a.u.).

Turning to “ATCTTTTTCTACTATCACTATATCATATTCTATTTTTTTTCGGAGTCACCTAGTGCAG”, the binding signal is 10500 fluorescence intensity (a.u.).

Consider “ATCCAACCCAACTCCCGTTGCTTTTTGTTGGACCCACTTGCGGAGTCACCTAGTGCAG”, for which the binding signal was 8110 fluorescence intensity (a.u.).

For the sequence “ATCTGTACAGTTTGTGACTAATTTGCAAGACGAATCTTTTCGGAGTCACCTAGTGCAG”, the binding signal was 11500 fluorescence intensity (a.u.).

For “TTGTCAGTTTTCTCTAAACCACAGTAATTAGTCAGTTTCACGGAGTCACCTAGTGCAG”, the binding signal was 8420 fluorescence intensity (a.u.).

On to “TTTCTTGTTTTCTTCTCATTCTTCTTTTTTTTCTTTCTTCCGGAGTCACCTAGTGCAG”, for which the binding signal is 14700 fluorescence intensity (a.u.).

On to “TTTGTTTTGAGCCGAACAAATCGGTAGTCAGTGGGCGGGGCGGAGTCACCTAGTGCAG”, for which the binding signal is 11900 fluorescence intensity (a.u.).

Source of the values: paper PMC7819943, “Rice protein-binding microarrays: a tool to detect cis-acting elements near promoter regions in rice”.
